50 compounds from ChEMBL document CHEMBL3988442, “University of Dundee, Small-Polar-MMV Screening Library” (2021) can be followed below.

Molecules are shown by their SMILES. Screen size: about 48,000 compounds; about 13,000 (27%) showed an effect of 50% or more. The list shows a part of the results.

For this assay, the system named is Wolbachia pipientis. As to the kind of experiment: Anti-Wolbachia Cell-Based Screen. It is filed as functional. The arrangement: scale not given: in the data most compounds retested in dose-response had high values. Particulars: 5 µM.
Take `Cc1nn(C)c(C)c1CC(=O)NCc1ccnc(OC2CCCC2)c1`: the “Percent Effect” value amounted to -17.69%.
With `CCCC(N)CNS(=O)(=O)Cc1cccc(C#N)c1.Cl` (stereo not given), the “Percent Effect” value is listed as -1.555%.
Under `CCN(C(=O)CN1CCN(CC(C)O)CC1)C1=CCCCC1` (stereo not given) stands -11.46%; under `c1ccc(Oc2nccc3occc23)c(CN2CCCCC2)c1`, -8.744%; under `Cn1ccnc1SCCNC(=O)Cn1cnc2ccccc2c1=O`, 4.017%.
For `CCc1noc(CNc2cc3c(cc2Cl)OCCO3)n1`, the “Percent Effect” value is 29.93%.
Under `Cc1ccc(-c2nc(CNC3CCc4ncnn4C3)co2)cc1` (stereo not given) stands 77.78%; under `CC(C)CN1CCC(NC(=O)N(C)Cc2csc3ccccc23)CC1`, 14.6%; under `O=C(CC1CCN(c2cccnn2)CC1)Nc1nncs1`, 96.76%.
Under `COc1ccc(NC(C)C(=O)N2CCN(c3ccccc3)CC2)cn1` (stereo not given) stands 11.01%.
On to `Cc1nn(C)c(C)c1C1CCCN1Cc1nnc(C2CC2)n1C` (stereo not given), for which the “Percent Effect” value was -7.496%.
As to `FC(F)(F)c1ccc(-c2n[nH]c3c2CN(CC2CCOC2)CC3)cc1` (stereo not given), the “Percent Effect” value is recorded as 2.824%.
Take `Cc1ccc(CN2C[C@H]3CC[C@@H]2CN(Cc2[nH]cnc2C)C3)o1`: the “Percent Effect” value is reported as 6.692%.
The result for `CNC(=O)CN1CCC(NC(=O)Cc2ccccc2OC(C)C)CC1` reads -20.84%; that for `CN(Cc1cccc2ncccc12)C(=O)CCn1ccc(=O)[nH]c1=O`, 10.3%.
The result for `COCC(C)(CCO)NC(=O)Nc1c(F)cccc1Br` (stereo not given) reads 1.184%.
Under `CCn1nnnc1-c1cccc(NC(=O)COC2CCCC2)c1` stands 5.943%; under `COc1c(CNC2CCN(CC(=O)NC3CC3)CC2)c(C)nn1C`, -12.1%; under `O=C(Cn1c(=O)n(Cc2ccco2)c2ncccc21)NC1CC1`, 115.8%.
As to `CN(C)C(=O)CN1C[C@H]2CCN(C(=O)C3CCCO3)CC[C@H]2S1(=O)=O` (stereo not given in full), the “Percent Effect” value came out at -8.272%.
Under `O=C(NC1CCC1)[C@H]1C[C@@H]2CN(CC3CC3)C[C@H]1O2.O=C(O)C(F)(F)F` stands 120%; under `CN(Cc1ccon1)C(=O)C1CC(=O)N(Cc2cccnc2)C1` (stereo not given), 3.448%.
The result for `CC1c2ncc(COc3cccnc3)n2CCN1Cc1cnn(C)c1.O=C(O)C(F)(F)F.O=C(O)C(F)(F)F` (stereo not given) reads 101.1%; that for `Cc1csc(C2CCCCN2C(=O)CCn2cncn2)n1` (stereo not given), 8.818%.
On to `COc1ccc(-n2cnnc2CC2CCNCC2)cc1`, for which the “Percent Effect” value was found to be -7.776%.
In the case of `Cc1nn(C)c(C)c1CCC(=O)Nc1nnc(C2CC2)s1`, the “Percent Effect” value worked out at 27.73%.
Under `Cc1cc(C)n(CC2CCCN2CC(=O)Nc2nncs2)n1` (stereo not given) stands -0.6534%.
Under `Cc1nc(C2CCN2c2ncccn2)cc(N(C)C)n1` (stereo not given) stands 87.93%; under `COC[C@@H]1CCC[C@@]12CN(C(=O)N(C)C)CCO2`, 101.2%.
Under `COCc1nc(C(=O)N2CCCC2c2noc(C(C)C)n2)cs1` (stereo not given) stands -1.506%.
Regarding `Fc1ccccc1CN1C[C@@H]2CN(Cc3cccnc3)CCO[C@@H]2C1.O=C(O)C(F)(F)F.O=C(O)C(F)(F)F.O=C(O)C(F)(F)F`, the “Percent Effect” value was 0.8548%.
Under `CC1c2cc(F)ccc2CCN1C(=O)c1[nH]c(=O)[nH]c(=O)c1N` (stereo not given) stands 103.3%; under `Cc1nc2ccccc2nc1NCc1cccc(OCC2CCCO2)c1` (stereo not given), 113.3%.
Under `c1ccc(CCCN2CCOC(Cn3cccn3)C2)cc1` (stereo not given) stands 128.6%.
Under `O=C(C1CC=CC1)N1CC[C@H]2[C@@H]1CCC(=O)N2c1ccccc1` stands -0.4954%; under `N#Cc1ccc(OC2CCN(C(=O)c3ccc4c(c3)OCO4)CC2)nc1`, -4.84%.
Turning to `O=C(CC1OCCc2ccccc21)NCCn1cccc1` (stereo not given), the “Percent Effect” value is -19.46%.
Consider `CCNC(=O)N1C[C@@H]2OCC(=O)N(Cc3cccnc3)[C@@H]2C1`, for which the “Percent Effect” value is listed as -2.175%.
Regarding `Cc1cc(C)c(CNC(=O)N(C)Cc2sccc2C)c(=O)[nH]1`, the “Percent Effect” value worked out at -0.6521%.
Under `O=C(c1cc(C2CC2)[nH]n1)N1CCN(Cc2ccccc2)CC1` stands 113.8%; under `CC(C)(C)OC(=O)N1CCCN1C(=O)c1cccc2cc[nH]c12`, -15.66%.
On to `CCn1c(CN(C)C)nnc1C1CCN(Cc2ccncc2)CC1`, for which the “Percent Effect” value was -6.888%.
In the case of `Cc1cc(C(=O)N2CCN(C(=O)Cc3ccccn3)CC2)c(C)s1`, the “Percent Effect” value is reported as 2.124%.
On to `COc1ccc(F)cc1-n1cnc(CCNC(C)=O)c1`, for which the “Percent Effect” value is -9.257%.
On to `Cn1cc(C(=O)Nc2ccnc(Oc3ccccc3)c2)ccc1=O`, for which the “Percent Effect” value is -17.65%.
Under `CC(C)c1cc(=O)[nH]c(-c2ccccc2CN2CCC(C)(C)C2)n1` stands 32.6%.
The result for `N#CCCCS(=O)(=O)NC1(c2ccc(F)cc2)CC1` reads 94.21%; that for `OCCNc1cc(N2CCN(Cc3ccccc3)C(CCO)C2)ncn1` (stereo not given), 0.1628%.
Under `Cc1ccc(CN2CCC(n3cc(CN4CCC(O)CC4)nn3)CC2)s1` stands -6.735%; under `O=C(N[C@H]1CN(c2nc(CO)cs2)C[C@@H]1C1CC1)C1CCCCC1`, 92.34%.
